Experimental findings from PubChem BioAssay (EPA / NIEHS) are described below.

Experiment [1] in a line: BSK_LPS_PGE2: BioMAP Diversity Plus: LPS Assay for Prostaglandin E2 (PGE2) Biomarker Activity (AID 2283082).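 On AC50: secreted prostaglandin E2 measured by ELISA in LPS-stimulated co-culture.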 As to conditions: primary human HUVEC with PBMC; actives raise or lower the signal. In short, it runs like this: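 LPS-activated HUVEC/PBMC co-culture; cmpd dosed, 24 h; PGE2 by ELISA; bidirectional fit vs DMSO; SRB (0.1%, TCA-fixed, 560 nm) in parallel plates for overt cytotox.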

Read-out in experiment [2]: Macrophage colony-stimulating factor (MCSF), CSF1 (gene 1435)
Put plainly: BSK_LPS_MCSF: BioMAP Diversity Plus: LPS Assay for Macrophage colony-stimulating factor (MCSF) Biomarker Activity (AID 2283083). As to conditions: primary human HUVEC with PBMC; actives raise or lower the signal. In short, it runs like this: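 Bidirectional fit versus DMSO of ELISA-measured M-CSF in co-cultured human umbilical vein endothelial cells and PBMC, sampled 24 h after dosing.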

Read-out in experiment [3]: Tissue Factor, F3 (gene 2152)
Put plainly: BSK_LPS_TissueFactor: BioMAP Diversity Plus: LPS Assay for Tissue Factor Biomarker Activity (AID 2283084). Particulars: primary human HUVEC with PBMC; actives raise or lower the signal. In short, it runs like this: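 Read-out: CD142 ELISA, 24 h. System: LPS-driven human endothelial/PBMC co-culture. Analysis: up- or down-signal fitted against DMSO.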

Read-out in experiment [4]: Tumor necrosis factor (Homo sapiens) (UniProt P01375)
Put plainly: BSK_LPS_TNFa: BioMAP Diversity Plus: LPS Assay for Tumour Necrosis Factor alpha (TNFa) Biomarker Activity (AID 2283085). As to conditions: primary human HUVEC with PBMC; actives raise or lower the signal. In short, it runs like this: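 Read-out is ELISA of TNFa in primary human endothelial cell–PBMC co-cultures at 24 h after compound. Activity in either direction was fitted against DMSO.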

Read-out in experiment [5]: Vascular cell adhesion molecule 1 (VCAM1), VCAM1 (gene 7412)
Put plainly: BSK_LPS_VCAM1: BioMAP Diversity Plus: LPS Assay for Vascular cell adhesion molecule 1 (VCAM1) Biomarker Activity (AID 2283086). As to conditions: primary human HUVEC with PBMC; actives raise or lower the signal. The gist of the method:
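HUVEC + PBMC co-culture, LPS system; compound 24 h; VCAM-1 by ELISA; bidirectional fit vs DMSO control; parallel SRB (0.1%, TCA-fixed, 560 nm) for cytotoxicity.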

Read-out in experiment [6]: CD40, CD40 (gene 958)
Put plainly: BSK_SAg_CD40: BioMAP Diversity Plus: SAg Assay for CD40 Biomarker Activity (AID 2283088). As to conditions: primary human HUVEC with PBMC; actives raise or lower the signal. The gist of the method:
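Endpoint derived by fitting increases or decreases versus DMSO controls. CD40 is detected by fluorescence ELISA in a human vascular co-culture of endothelium and PBMC at 24 h.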

Read-out in experiment [7]: CD69, CD69 (gene 969)
Put plainly: BSK_SAg_CD69: BioMAP Diversity Plus: SAg Assay for CD69 Biomarker Activity (AID 2283089).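 On AC50: cell surface CD69 protein quantified by ELISA with fluorescence detection.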 Particulars: primary human HUVEC with PBMC; actives raise or lower the signal. The gist of the method: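 ELISA, fluorescence read-out: CD69 on human umbilical vein endothelial cell + PBMC co-culture, 24 h post-dosing. Gain or loss of signal fitted bidirectionally against DMSO baseline.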

Read-out in experiment [8]: Monocyte Chemoattractant Protein-1 (MCP1), CCL2 (gene 6347)
Put plainly: BSK_SAg_MCP1: BioMAP Diversity Plus: SAg Assay for Monocyte Chemoattractant Protein-1 (MCP1) Biomarker Activity (AID 2283090). As to conditions: primary human HUVEC with PBMC; actives raise or lower the signal. In short, it runs like this:
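MCP-1 levels in the endothelial–PBMC SAg co-culture were quantified by ELISA at 24 h post-dosing; both increases and decreases versus DMSO scored. Cytotoxicity monitored by SRB total protein in parallel cultures.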

Read-out in experiment [9]: E-selectin (Homo sapiens) (UniProt P16581)
Put plainly: BSK_SAg_Eselectin: BioMAP Diversity Plus: SAg Assay for Eselectin Biomarker Activity (AID 2283091). Particulars: primary human HUVEC with PBMC; actives raise or lower the signal. The gist of the method: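 Endpoint values derive from bidirectional fitting relative to DMSO, using ELISA-measured E-selectin in a human vascular co-culture (umbilical vein endothelium plus PBMC) sampled 24 h after dosing.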

Read-out in experiment [10]: Monokine induced gamma interferon (MIG), CXCL9 (gene 4283)
Put plainly: BSK_SAg_MIG: BioMAP Diversity Plus: SAg Assay for Monokine induced gamma interferon (MIG) Biomarker Activity (AID 2283092). As to conditions: primary human HUVEC with PBMC; actives raise or lower the signal. The gist of the method:
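ELISA readout of MIG/CXCL9; primary human umbilical vein endothelial cells co-cultured with peripheral blood mononuclear cells; 24 h post-dose; gain/loss fit vs DMSO baseline.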

Read-out in experiment [11]: Interleukin-8 (IL8), CXCL8 (gene 3576)
Put plainly: BSK_SAg_IL8: BioMAP Diversity Plus: SAg Assay for Interleukin-8 (IL8) Biomarker Activity (AID 2283094). As to conditions: primary human HUVEC with PBMC; actives raise or lower the signal. The gist of the method: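 ELISA read-out of IL-8 in a primary human vascular co-culture (umbilical vein endothelium plus PBMC), taken 24 h after compound addition. Values derive from bidirectional fits against DMSO negative controls.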

Experiment [12] can be described thus: BSK_SAg_Proliferation: Cell Proliferation Assessment in the BioMAP Diversity Plus: SAg Assay (AID 2283095).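 Further: relative cell number as total protein by SRB absorbance in sub-confluent culture.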 Particulars: primary human HUVEC with PBMC. In short, it runs like this: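 Cells (endothelium plus PBMC, human primary) were dosed with chemical, cultured 96 h, fixed in 10% TCA and stained with 0.1% SRB. Absorbance at 560 nm gave relative protein, fitted bidirectionally relative to DMSO.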

For experiment [13], the target named is human CYP1A1, CYP1A1 (gene 1543) (UniProt P04798). Put plainly: NVS_ADME_hCYP1A1: NovaScreen (NVS) CYP450-related Enzyme Activity (ADME) Assay for human CYP1A1 (AID 2283100; active means hit-call score of the fitted dose curve at least 0.9, where 1 is the maximum). The gist of the method:
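Inhibition of recombinant CYP1A1 turnover was assessed fluorometrically in a biochemical format 1 h after compound exposure. Testing began at 10 uM in duplicate and progressed to concentration series reaching 20 uM, with on-plate positive and negative controls.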

In experiment [14] the target is human CYP2B6, CYP2B6 (gene 1555) (UniProt P20813). Put plainly: NVS_ADME_hCYP2B6: NovaScreen (NVS) CYP450-related Enzyme Activity (ADME) Assay for human CYP2B6 (AID 2283101; active means hit-call score of the fitted dose curve at least 0.9, where 1 is the maximum). In short, it runs like this:
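Fluorescence-based enzyme activity of recombinant human CYP2B6, measured 1 h post-dose against acetonitrile vehicle baseline. Screened at a single concentration of 10 uM in duplicate before concentration-response follow-up.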

The target of experiment [15] is human CYP2D6, CYP2D6 (gene 1565) (UniProt P10635). Put plainly: NVS_ADME_hCYP2D6: NovaScreen (NVS) CYP450-related Enzyme Activity (ADME) Assay for human CYP2D6 (AID 2283107; active means hit-call score of the fitted dose curve at least 0.9, where 1 is the maximum). In short, it runs like this:
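Biochemical fluorescence assay, insect-cell-derived enzyme. Read at 1 h; inhibition taken from loss of signal against acetonitrile. Screened at 10 uM in duplicate, with concentration series for actives.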

The nature of experiment [16]: BSK_SAg_SRB: Viability Assessment in the BioMAP Diversity Plus: SAg Assay (AID 2283096).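 Further: cells read one day after compound addition; hits may be either gain or loss of signal compared with DMSO.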 As to conditions: primary human HUVEC with PBMC. The gist of the method: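 Total protein by sulforhodamine B staining, 24 h after dosing, in HUVEC–PBMC co-culture; DMSO-referenced bidirectional fitting.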
Experiment [17] is described as follows: BSK_SAg_PBMCCytotoxicity: PBMC Cytotoxicity Assessment in the BioMAP Diversity Plus: SAg Assay (AID 2283093).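 Further: PBMC viability measured as Alamar Blue reduction fluorescence at 546/580 nm; fitted both ways against DMSO so a hit may be loss or gain of signal.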 As to conditions: primary human HUVEC with PBMC. The gist of the method:
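Compound added to 75,000 PBMC/well for 1 h; SEB and TSST-1 then added at 20 ng/mL final each; 90 h incubation; Alamar Blue 6 h; read 546/580 nm ex/em. Activity fitted bidirectionally relative to DMSO baseline.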

Molecules are shown by their SMILES. Results filed as inconclusive are left out. Calls of active or inactive are those of the source. How the source made its calls, unless noted: active means hit-call score of the fitted dose curve at least 0.9, where 1 is the maximum; inactive means score below 0.9.

Sequence of Tumor necrosis factor (Homo sapiens) (P01375 whole entry, looked up): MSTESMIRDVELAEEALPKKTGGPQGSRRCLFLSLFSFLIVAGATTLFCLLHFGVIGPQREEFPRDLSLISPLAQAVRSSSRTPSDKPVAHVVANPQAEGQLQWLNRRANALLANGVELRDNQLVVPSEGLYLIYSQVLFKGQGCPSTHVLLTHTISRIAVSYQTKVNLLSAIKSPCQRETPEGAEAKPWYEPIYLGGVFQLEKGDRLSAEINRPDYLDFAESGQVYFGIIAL
Sequence of E-selectin (Homo sapiens) (P16581 whole entry, looked up): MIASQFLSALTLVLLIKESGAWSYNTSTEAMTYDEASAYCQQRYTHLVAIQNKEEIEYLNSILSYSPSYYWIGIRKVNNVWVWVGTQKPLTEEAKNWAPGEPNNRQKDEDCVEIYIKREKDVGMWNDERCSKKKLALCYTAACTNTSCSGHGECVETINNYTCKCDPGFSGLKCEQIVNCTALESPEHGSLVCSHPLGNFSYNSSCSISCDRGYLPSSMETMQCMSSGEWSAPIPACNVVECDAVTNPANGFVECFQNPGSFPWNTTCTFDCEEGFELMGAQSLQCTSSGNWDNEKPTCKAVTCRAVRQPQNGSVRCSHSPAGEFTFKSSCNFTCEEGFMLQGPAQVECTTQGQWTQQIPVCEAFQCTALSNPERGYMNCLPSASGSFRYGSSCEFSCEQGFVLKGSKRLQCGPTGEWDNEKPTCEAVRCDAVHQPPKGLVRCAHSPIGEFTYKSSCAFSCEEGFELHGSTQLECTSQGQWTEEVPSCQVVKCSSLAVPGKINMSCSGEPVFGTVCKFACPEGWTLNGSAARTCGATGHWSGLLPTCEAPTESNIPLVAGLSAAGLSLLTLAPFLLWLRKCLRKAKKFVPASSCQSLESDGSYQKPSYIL
Sequence of human CYP2D6, CYP2D6 (gene 1565) (P10635 whole entry, looked up): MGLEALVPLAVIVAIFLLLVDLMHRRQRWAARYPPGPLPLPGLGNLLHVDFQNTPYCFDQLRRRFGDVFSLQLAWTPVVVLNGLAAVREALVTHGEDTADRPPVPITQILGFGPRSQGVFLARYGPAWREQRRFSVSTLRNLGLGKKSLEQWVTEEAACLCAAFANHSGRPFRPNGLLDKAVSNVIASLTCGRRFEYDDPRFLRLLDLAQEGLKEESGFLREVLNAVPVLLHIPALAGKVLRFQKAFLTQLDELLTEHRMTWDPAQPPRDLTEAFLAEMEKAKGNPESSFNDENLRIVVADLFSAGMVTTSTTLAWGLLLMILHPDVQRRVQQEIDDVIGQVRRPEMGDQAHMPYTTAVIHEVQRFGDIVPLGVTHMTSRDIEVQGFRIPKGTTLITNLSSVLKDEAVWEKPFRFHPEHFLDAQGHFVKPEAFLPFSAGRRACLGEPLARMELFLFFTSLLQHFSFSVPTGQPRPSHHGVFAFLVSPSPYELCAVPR
Sequence of human CYP1A1, CYP1A1 (gene 1543) (P04798 whole entry, looked up): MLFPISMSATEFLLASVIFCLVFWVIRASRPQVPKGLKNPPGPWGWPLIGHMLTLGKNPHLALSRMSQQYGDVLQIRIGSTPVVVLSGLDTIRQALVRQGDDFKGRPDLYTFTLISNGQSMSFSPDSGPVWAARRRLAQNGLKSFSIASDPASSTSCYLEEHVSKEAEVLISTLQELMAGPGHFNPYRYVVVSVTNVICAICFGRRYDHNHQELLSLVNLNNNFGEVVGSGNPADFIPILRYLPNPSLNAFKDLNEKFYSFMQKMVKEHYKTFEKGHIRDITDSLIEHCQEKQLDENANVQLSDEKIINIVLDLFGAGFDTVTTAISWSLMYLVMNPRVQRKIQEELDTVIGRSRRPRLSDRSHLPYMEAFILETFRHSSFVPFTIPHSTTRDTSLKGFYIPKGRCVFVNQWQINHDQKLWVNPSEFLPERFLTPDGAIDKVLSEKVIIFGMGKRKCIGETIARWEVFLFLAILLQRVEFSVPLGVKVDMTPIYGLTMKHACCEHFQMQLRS
Sequence of human CYP2B6, CYP2B6 (gene 1555) (P20813 whole entry, looked up): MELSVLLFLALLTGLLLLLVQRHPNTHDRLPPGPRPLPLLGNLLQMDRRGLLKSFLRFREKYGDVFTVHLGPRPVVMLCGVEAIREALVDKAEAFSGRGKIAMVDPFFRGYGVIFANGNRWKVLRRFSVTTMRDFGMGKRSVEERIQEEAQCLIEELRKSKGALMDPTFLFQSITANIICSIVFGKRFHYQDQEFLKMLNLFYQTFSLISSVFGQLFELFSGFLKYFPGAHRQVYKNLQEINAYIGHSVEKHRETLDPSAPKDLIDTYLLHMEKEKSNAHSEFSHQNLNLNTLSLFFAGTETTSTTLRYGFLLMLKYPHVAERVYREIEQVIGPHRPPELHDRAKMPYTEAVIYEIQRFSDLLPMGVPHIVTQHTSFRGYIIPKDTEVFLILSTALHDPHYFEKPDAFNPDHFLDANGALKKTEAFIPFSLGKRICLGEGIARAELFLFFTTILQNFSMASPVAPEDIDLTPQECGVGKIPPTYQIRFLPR

By AC50 is commonly meant the concentration at which the activity in the assay is half-maximal. Take `CN(C)c1ccc(C(=C2C=CC(=[N+](C)C)C=C2)c2ccc(N(C)C)cc2)cc1`: the AC50 in experiment [1] is 1.13 µM (active); in [2], 0.476 µM (active); in experiment [3], 662 nM (active); in [4] it was 1.46 µM (active); in experiment [5], 2.51 µM (active); in experiment [6], 0.534 µM (active). The AC50 in experiment [7] is 0.582 µM (active); in [8] it was 325 nM (active); in experiment [9], 0.223 µM (active); in experiment [10], 1.61 µM (active); in [11], 148 nM (active); in experiment [12] it was 693 nM (active). Moreover, the AC50 in experiment [13] was 2.02 µM (active); in experiment [14] it was 6.7 µM (active); in experiment [15] it was 2.86 µM (active).

Regarding `Cc1ncc(CO)c(CO)c1O`, the outcome in experiment [1], in [2], in [3], in experiment [4], in experiment [5] and in experiment [6] was inactive. The result in [7], in [8], in experiment [9], in [11] and in experiment [12] was inactive.

Consider `Cc1cc2c(cc1C(F)(F)F)N(C(=O)Nc1ccc(Oc3cccnc3C)nc1)CC2`, for which the outcome in experiment [1], in experiment [3], in [4], in [7], in experiment [8] and in experiment [9] was inactive. Also, the result in experiment [10], in [11], in experiment [12] and in experiment [16] was inactive. For the same compound, the AC50 in [2] is 26.8 µM (active); in [5] it was 14.4 µM (active); in experiment [6] it was 18.4 µM (active).

For `c1ccc(C[n+]2cccc3ccccc32)cc1`, the result in experiment [1], in experiment [2], in experiment [3], in [4], in experiment [5] and in [6] was inactive. Besides, the result in experiment [7], in [8], in experiment [9], in [10], in experiment [17] and in [11] was inactive. Besides, the outcome in [12] and in experiment [16] was inactive. Besides, the AC50 in experiment [15] was 7.84 µM (active).

As to `Clc1cc(Cl)c2c(c1)N=C1CCCCCN1C2`, the outcome in experiment [1], in experiment [2], in experiment [3], in experiment [4], in experiment [5] and in experiment [6] was inactive. Also, the outcome in experiment [7], in [8], in experiment [9], in [10], in experiment [11] and in experiment [12] was inactive. The AC50 was 0.764 µM (active) in [13] and 2.71 µM (active) in experiment [15].

Take `CCCCCCCC[Si](OCC)(OCC)OCC`: the result in experiment [1], in experiment [2], in experiment [3], in experiment [4], in [6] and in experiment [8] was inactive. The outcome in experiment [10], in [11] and in experiment [12] was inactive. Moreover, the AC50 in [5] is 30.1 µM (active); in experiment [7], 25.4 µM (active); in experiment [9], 20.7 µM (active); in [16], 31.7 µM (active).
